Assay outcomes (PubChem)
This is a sample that favours compounds with a hit; in the whole collection about 12% have one here.
BAZ2B inh: qHTS Assay for Inhibitors of BAZ2B; actives 4.4% (n = 360,000); Potency, µM (top dose mostly 114 µM), without a hit: at the highest dose activity change, negative = inhibition, usual class: inhibitors; AlphaScreen BAZ2B-H3K14Ac peptide displacement; AID 504333, 2011; Bromodomain adjacent to zinc finger domain protein 2B (Homo sapiens), Q9UIF8; further: on the % scale 0 is the no-effect control and ±100 the full control effect; nearly all actives have a fitted effect of over 60% in size
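AlphaScreen luminescence quantifies BAZ2B engagement of H3K14Ac peptide; the protein and biotinylated peptide are both at 50 nM final, buffer PBS pH 7.4 with 0.01% Tween-20, all steps at room temperature.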
L3MBTL1 inh: qHTS Assay for the Inhibitors of L3MBTL1; Lethal(3)malignant brain tumor-like protein 1 (Homo sapiens), Q9Y468; Potency, µM (titrated, usually from 57.1 µM), for inactives: at the top dose activity, negative = inhibition, most hits filed as inhibitors; AID 485360, 2010; actives 0.66% (n = 230,000); AlphaScreen L3MBTL1–H3K9me1 peptide binding; further: on the % scale 0 is the no-effect control and ±100 the full control effect; nearly all actives have a fitted effect of over 60% in size
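L3MBTL1 50 nM + b-AHA-H3(1-15)K9me1 75 nM, 30 min RT; compound added, 30 min RT; streptavidin donor/Ni-chelate acceptor beads 10 ug/mL each final, 30 min RT dark; AlphaScreen read.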
JMJD2A Tudor inh: qHTS Assay for Inhibitors of JMJD2A-Tudor Domain. AlphaScreen JMJD2A-Tudor / H3K4me3 peptide binding. Potency, µM (highest dose often 114 µM), for inactives: at the top dose activity change, negative = inhibition, usual class: inhibitors. Lysine-specific demethylase 4A (Homo sapiens), O75164. actives 4.4% (n = 390,000); further: on the % scale 0 is the no-effect control and ±100 the full control effect; nearly all actives have a fitted effect of over 50% in size
HP1b chromo inh: HTS for Inhibitors of HP1-beta Chromodomain Interactions with Methylated Histone Tails; Potency, µM (highest dose often 114 µM), without a hit: at the top dose activity change, negative = inhibition, actives largely listed as inhibitors; AlphaScreen HP1-beta / biotin-H3K9me3 peptide binding; actives 0.56% (n = 390,000); AID 540317, 2011; further: nearly all actives have a fitted effect of over 70% in size
Target sequence (P83916 whole entry, looked up): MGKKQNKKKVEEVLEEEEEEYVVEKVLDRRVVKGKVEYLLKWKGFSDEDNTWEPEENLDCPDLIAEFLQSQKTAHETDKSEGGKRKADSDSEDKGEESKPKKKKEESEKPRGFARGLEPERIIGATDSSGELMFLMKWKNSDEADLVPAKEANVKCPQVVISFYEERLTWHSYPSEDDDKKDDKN
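Compound inhibition of the preformed complex between 50 nM HP1-beta and 50 nM biotinylated H3K9me3 peptide was read by AlphaScreen. Buffer was PBS pH 7.4 with 0.01% Tween-20. Incubations ran 30 min at room temperature, with 10 ug/mL donor/acceptor beads.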
G9a block: qHTS Assay for Inhibitors of Histone Lysine Methyltransferase G9a. Histone-lysine N-methyltransferase EHMT2 (Homo sapiens), Q96KQ7. G9a H3K9 monomethylation, AlphaScreen, 2 h. Potency, µM (top dose mostly 102 µM), for inactives: top-dose activity, negative = inhibition, hits mostly inhibitors. actives 8.8% (n = 350,000). AID 504332, 2011; further: on the % scale 0 is the no-effect control and ±100 the full control effect; nearly all actives have a fitted effect of over 75% in size
Target sequence (Q96KQ7 913-1193 limits assumed): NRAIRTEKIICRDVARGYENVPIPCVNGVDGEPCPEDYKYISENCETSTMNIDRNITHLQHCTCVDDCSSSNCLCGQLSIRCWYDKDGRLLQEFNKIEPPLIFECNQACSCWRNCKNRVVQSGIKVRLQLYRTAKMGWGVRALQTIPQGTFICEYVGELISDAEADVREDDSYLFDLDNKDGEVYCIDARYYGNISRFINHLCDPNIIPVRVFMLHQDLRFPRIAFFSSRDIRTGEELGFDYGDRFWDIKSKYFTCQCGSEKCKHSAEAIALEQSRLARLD
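AlphaScreen read-out: biotin-H3K9 peptide (500 nM) methylation by 20 nM enzyme with 20 uM SAM, 2 h at room temperature after 15 min compound preincubation; anti-monomethyl H3K9 antibody plus donor/acceptor beads, 10 min dark.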
Sfp inh: qHTS Assay for Inhibitors of Bacillus subtilis Sfp phosphopantetheinyl transferase (PPTase); Potency, µM, inactives show largest response in the series, negative = inhibition, hits mostly inhibitors; 4'-phosphopantetheinyl transferase ffp (Bacillus subtilis), Q9F4F7; actives 3.5% (n = 310,000); Biochemical Sfp PPTase activity, qHTS;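 further: the enzyme is Sfp with the accession as filed and its product quenches rhodamine fluorescence; 0% = enzyme reaction without inhibitor and -100% = no enzyme wells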
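Fluorescence-quenching assay with 15 nM Sfp, 5 uM rhodamine-CoA and 12.5 uM BHQ-2-labelled ybbR peptide in pH 7.6 Hepes/MgCl2 buffer. Enzyme was pre-incubated with compound for 15 min at room temperature. Rate was taken from the 30-min fluorescence change (525/598 nm).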
* hit, by the source's call; ? = inconclusive; / = not tested or not shown; [ ] = another dose, or the depositor's remark. The call rests on the fitted dose curve; in most records, active means well fitted curve in the direction sought with a large enough effect; inconclusive means small, poorly fitted or top-dose-only effect, or another doubt; inactive means no such curve, though single readings can be large; an effect the other way counts as inactive or inconclusive. Potency means the concentration at half of the fitted maximal effect.

SMILES	BAZ2B inh	L3MBTL1 inh	JMJD2A Tudor inh	HP1b chromo inh	G9a block	Sfp inh
Cc1cnc(C(=O)Nc2nnc(C(C)C)s2)cn1	50µM*	15%	0.28µM*	28%	1µM*	?
Nc1nc(-c2ccccc2)cn1/N=C/c1ccccc1	-24%	-3%	-34%	?	50µM*	10%
O=C(O)CCCNc1cc(N2CCC3(CC2)OCCO3)c2noc3c2c1C(=O)c1ccccc1-3	14µM*	10µM*	/	/	?	-11%
C=CCN1c2ccccc2[C@]23C[C@@H](C(=O)OC)N(S(=O)(=O)c4c(C)noc4C)C2=NC(C(=O)OC)=C(C(=O)OC)[C@H]13	/	/	/	/	/	17%
Cc1ccc(NC(=O)CN2C(=O)c3cccnc3Oc3ccc(Cl)cc32)cc1	0%	/	-10%	28%	-30%[59 µM]	/
CCCn1c(CCC(=O)Nc2cc(Cl)c(OC)cc2OC)nc2cccnc21	-13%	/	-13%	39%	-2%[59 µM]	/
Cc1cccc(NC(=O)c2ccccc2NC(=O)c2ccco2)c1	?	/	-1%	26%	40µM*	?
CCOC(=O)N1CCN(C(=O)COC(=O)CNC(=O)c2ccc(C)cc2)CC1	-1%	3%	-11%	52%	-24%	/
COc1ccccc1CCNC(=O)Cn1ccc2cc(S(=O)(=O)N3CCCCC3)ccc21	-12%	/	-22%	-1%	-31%[59 µM]	/
COc1ccc([N+](=O)[O-])cc1NC(=O)CCS(=O)(=O)c1ccc(Br)cc1	50µM*	/	40µM*	?	14µM*	12%
O=C(CCNC(=O)c1ccc(Cl)cc1)Nc1ncccc1O	79µM*	/	-24%	26%	13%	3%
O=C1[C@H]2[C@H]3[C@H](O)[C@H](O)C/C(=N\OC[C@@H](O)COCc4ccco4)[C@@H]3CC[C@H]2C(=O)N1c1ccc(F)cc1F	-33%	4%	/	/	50µM*	3%
NC(=O)CC[C@@H]1NC(=O)[C@H](CO)NC(=O)c2cc([N+](=O)[O-])cc(I)c2NCCCC[C@@H](C(N)=O)NC(=O)[C@H](Cc2ccc(O)cc2)NC1=O	-36%	-7%	-32%	7%	?	2%
Cc1cc(N=CC2=C(O)CC(C)(C)CC2=O)no1	/	5%	79µM*	31%	-26%[59 µM]	7%
COc1ccc(S(=O)(=O)Oc2ccc3ccccc3c2)cc1	97%	62%	89%	174%	134%[59 µM]	7%
CN1c2ccccc2-c2nc(SCC(=O)Nc3ccccc3)ncc2S1(=O)=O	-20%	/	6%	-4%	-7%[59 µM]	/
CCN(CC(=O)Nc1ccc(OC)cc1)C(=O)Cc1cccs1	50µM*	?	?	-22%	6%[0.501 µM]	/
COc1ccc(CN2CCc3c(c(=O)n4ncc(C(=O)N5CCN(c6ccc(F)cc6)CC5)c4n3C)C2)cc1	79µM*	/	-11%	26%[57 µM]	4%[59 µM]	/
CC1(C)OC(=O)C(=CNCC(O)c2ccccc2)C(=O)O1 (stereo not given)	7%	-6%	-13%	7%	29%[12.7 µM]	10%
O=C1S/C(=C\c2ccccn2)C(=O)N1Cc1ccccc1F	6%	2%	-20%	1%	18µM*	25%
COc1ccc(-c2noc(-c3ccccc3NC(=O)c3cc(OC)c(OC)c(OC)c3)n2)cc1	-1%	/	-1%	25%	?	/
COc1ccc2cc(C(c3nnnn3CCc3ccccc3)N3CCC(O)CC3)c(=O)[nH]c2c1 (stereo not given)	-7%	-1%	-8%	22%	28%[0.501 µM]	2%
N/C(=N\OS(=O)(=O)c1ccccc1)c1ccccn1	22µM*	-17%	3.5µM*	44%	?	-20%
C=CCc1cc(Cl)ccc1OCCOCCNC(C)(C)C	50µM*	8%	14µM*	-30%	25µM*	-13%
CCN1/C(=C/c2ccc3ccccc3[n+]2CC)C=Cc2ccccc21	?	/	35µM*	18µM*	11µM*	50µM*
SMILES	BAZ2B inh	L3MBTL1 inh	JMJD2A Tudor inh	HP1b chromo inh	G9a block	Sfp inh
COc1ccc(C(=O)CSC2=NS(=O)(=O)c3cc(Cl)ccc3N2)cc1	9%	0%	-12%	25%	56µM*	/
Cc1nn(C(C)C(=O)N/N=C/c2ccc(N(C)C)cc2)c(C)c1[N+](=O)[O-] (stereo not given)	?	-14%	?	-2%	56µM*	-12%
Cc1ccc(OCCCCn2cnc3ccccc32)c(C)c1	25µM*	/	1.6µM*	?	7.9µM*	50µM*
O=C(c1ccco1)N1CCN(C(=O)c2ccccc2OCc2ccccc2)CC1	/	4%	-3%	24%	/	/
Cc1cc(N2CCN(c3ncccn3)CC2)nc2c(C)cccc12	70%	/	13%	59%	33%	-9%
CCOc1cc(/C=C/C(=O)OCC(=O)NCc2ccco2)cc(Cl)c1OC	?	?	?	-14%	50µM*	/
CC(C)C(=O)N/N=C/c1ccc(OCc2ccccc2)cc1	3%	-3%	-13%[57.1 µM]	14%	-5%	8%
CCOC(=O)c1csc(N/N=C2\CCCc3ccccc32)n1	?	/	?	21%	25µM*	79µM*
NS(=O)(=O)c1ccc(NC(=S)NC2CCCC2)cc1	-5%	3%	6%	29%	8.9µM*	10µM*
Cc1csc(N/N=C\c2cccnc2)n1	/	/	-14%[11.4 µM]	9%	45µM*	56µM*
COc1cccc(N2C(=O)C(CC(=O)Nc3ccc(F)cc3)N(CCC3=CCCCC3)C2=O)c1 (stereo not given)	-19%	/	-20%	31%	-7%[59 µM]	/
Cc1ccc2ncccc2c1[N+](=O)[O-]	3%	1%	-20%	13%	-7%	0%
CC(C)=CCc1c(O)cc2c(c1O)C(=O)CC(c1ccccc1)O2 (stereo not given)	/	/	-19%	30%	/	/
CC(C)CC(=O)Nc1nnc(SCc2cc(=O)n3ccccc3n2)s1	3%	/	-7%	24%[57 µM]	29%[59 µM]	/
Cc1ccc(Nc2c(-c3ccccn3)nc3cccc(C)n23)cc1	16µM*	/	-35%[11.4 µM]	?	20%[59 µM]	8%
O=C(NC(=S)Nc1ccc(CN2CCOCC2)cc1)c1ccc(-c2cccc(Cl)c2)o1	?	-7%	?	-7%	?	-2%
Cc1ccc2c(c1)C(=C(C#N)C#N)C(=O)N2CCN1CCOCC1	1%	/	-14%	29%	/	-8%
CC(C)OC(=O)c1nn2c(C(F)(F)F)cc(-c3ccc(Br)o3)nc2c1Br	-4%	-10%	-22%	10%	35µM*	1%
O=[S+]([O-])(c1c(F)cccc1F)N1CCN([S+](=O)([O-])c2csc3ccccc23)CC1	/	/	-16%	/	/	/
COc1ccc([N+](=O)[O-])cc1/C=N/NC(=O)c1nonc1N	0%	-1%	-20%	19%	5%	12%
Cc1ccccc1NC(=O)c1ccc(CNS(=O)(=O)c2ccc3c(c2)C(C)(C)C(=O)N3C)cc1	-17%	/	-11%	15%	7%[59 µM]	/
